From ChEMBL document CHEMBL3988442, “University of Dundee, Small-Polar-MMV Screening Library” (2021) come the findings set out here.

Out of some 69,000 compounds screened, about 420 (0.61%) showed an effect of 50% or more. Shown is part of a subset that was picked to be rich in strong results.

The target of this experiment is T1, Histidine--tRNA ligase (Leishmania infantum) (UniProt A4I591).
T1 sequence (whole entry): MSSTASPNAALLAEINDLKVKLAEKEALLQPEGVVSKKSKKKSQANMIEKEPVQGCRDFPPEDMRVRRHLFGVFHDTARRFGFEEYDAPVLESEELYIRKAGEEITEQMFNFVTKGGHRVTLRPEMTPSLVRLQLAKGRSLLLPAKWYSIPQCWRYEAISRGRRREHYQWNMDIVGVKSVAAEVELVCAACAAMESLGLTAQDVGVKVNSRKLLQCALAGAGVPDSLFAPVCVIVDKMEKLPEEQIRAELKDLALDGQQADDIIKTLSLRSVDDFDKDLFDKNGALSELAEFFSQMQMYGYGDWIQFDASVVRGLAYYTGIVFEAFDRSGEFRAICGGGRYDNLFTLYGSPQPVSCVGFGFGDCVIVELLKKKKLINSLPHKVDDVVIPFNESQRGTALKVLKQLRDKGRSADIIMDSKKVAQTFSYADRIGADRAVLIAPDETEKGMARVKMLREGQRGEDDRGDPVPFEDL
The experiment in a line: Leishmania infantum Histidine tRNA synthetase (LdHisRS). Format: functional. The arrangement: scale not given: in the data most compounds retested in dose-response had high values. The conditions noted are these: 30 µM.
Take `c1cncc(-c2ccc3c(c2)C2(CCNCC2)CC3)c1`: the Percent Effect came out at -17.2%.

With `c1cc(-c2ccc3c(c2)CCC32CCN(c3nncs3)CC2)ccn1`, the Percent Effect came out at 66.1%.

As for `CNc1cc(C)nc(-c2cc(NC)nc3[nH]ccc23)n1`, the Percent Effect was found to be -2.04%.

In the case of `Cc1nnc(N2C[C@H](C(=O)NCc3ccco3)[C@@H]3CCO[C@@H]3C2)s1`, the Percent Effect worked out at 16.8%.

As for `COc1ccc(NC(=O)Cn2nc(C)c(C)cc2=O)cc1OC`, the Percent Effect is 7.69%.

Take `CN(C(=O)c1ccccc1NCC(=O)O)C(C1CC1)C1CC1`: the Percent Effect is -4.2%.

On to `CN(C[C@@H]1CCC[C@@H]2CN(c3ncccn3)C[C@@H]21)C1CC1`, for which the Percent Effect was 23.3%.

With `CCCN1C[C@H]2CC[C@@H]1CN(Cc1cccc(-n3cccn3)c1)C2`, the Percent Effect is 14.2%.

In the case of `Cc1ccc(N2C[C@H]3OCC[C@H]3[C@H](C(=O)NC3CCC3)C2)nn1`, the Percent Effect turned out to be 11.8%.

For `Cc1ccc(NC(=O)Nc2c(O)oc3ccccc3c2=O)cc1C`, the Percent Effect amounted to 16.1%.

In the case of `Cn1ccc2c(-c3cc(N4CCOCC4)ncn3)ccnc21`, the Percent Effect stood at 9.52%.

Turning to `CN(C)S(=O)(=O)N1C[C@H]2CCC[C@@]2(COCc2ccccn2)C1`, the Percent Effect is -17.6%.

As for `Cc1c(-c2cnn(C)c2)nc(N)c(C#N)c1-c1ccc(CO)o1`, the Percent Effect was determined as 19.7%.

On to `O=S(=O)(N1CCCC1)N1C[C@@H](c2cccc(F)c2)[C@@H]2NCCCCC[C@H]21`, for which the Percent Effect was -7.37%.

As to `NC(=O)c1ccc(N2CCCCC2)c(NC(=O)c2cc(F)ccc2F)c1`, the Percent Effect is 18.3%.

On to `O=C(c1cnccn1)N1C[C@@H]2[C@@H](C1)OCC(=O)N2CC1CCCC1`, for which the Percent Effect was found to be -944%.

With `COc1ccccc1C(=O)NC(c1ccccn1)[C@H]1CC[C@H](CN)CC1` (stereo partly drawn), the Percent Effect was found to be 88.4%.

As to `Cc1nc2c(c(N3CCN(c4ncccc4C(N)=O)CC3)n1)CCNC2`, the Percent Effect came to 12.9%.

As to `COc1cccn(CC(=O)N2CCCC3(CCOCC3)C2)c1=O`, the Percent Effect amounted to 98.9%.

In the case of `c1ccc(O[C@H]2C[C@@H]3CN(Cc4cnccn4)C[C@@H]3C2)cc1`, the Percent Effect was determined as 15.9%.

`Cc1cc(-c2nn(C)c(Cl)c2CN2CCOCC(O)C2)no1` (stereo not drawn): the Percent Effect stood at 15.2%.

On to `COCc1nc2cc(NCc3scnc3C)ccc2o1`, for which the Percent Effect worked out at 54.5%.

`CC(C)N(C)C[C@H]1OC[C@@H]2CCN(Cc3cccc(C#N)c3)C[C@@H]21`: the Percent Effect worked out at 10%.

Regarding `CCCn1cc(NC(=O)c2ccncc2)ccc1=O`, the Percent Effect is 104%.

Consider `CCS(=O)(=O)N1CC[C@@H]2[C@@H](CCC(=O)N2CCc2ccccc2)C1`, for which the Percent Effect was determined as 9.38%.

On to `Cc1cccc(CN2C[C@@H]3CN(C(=O)c4ccnnc4)C[C@@H]3C2=O)c1`, for which the Percent Effect stood at 28.6%.

`COc1cccc(CN2C[C@@H]3COC[C@]3(COc3cccnc3)C2)c1`: the Percent Effect was found to be 19.3%.

With `Cn1nc2c(cc1=O)CN(c1ncnc3ccsc13)CC2`, the Percent Effect came out at 100%.

As for `O=C1CO[C@H]2CN(Cc3ccc(F)c(F)c3)C[C@H]2N1`, the Percent Effect is 1.35%.

Turning to `NC(=O)c1ccc(N2CCCCC2)c(NC(=O)c2ccc(Br)cc2)c1`, the Percent Effect was found to be 20.4%.

Consider `CCC(=O)Nc1ccc2c(c1)C1(CCOCC1)CN2CCF`, for which the Percent Effect is 22.5%.

Take `CCc1nc(CN2CCOC(CNc3cccnn3)C2)cs1` (stereo not drawn): the Percent Effect came to 24.6%.

Turning to `Cc1ccc(S(=O)(=O)Nc2ccc(-n3cccc3C(=O)O)c(C)c2)cc1`, the Percent Effect is 6.25%.

Take `CC(C)c1nc(CN2CCCCC2)cs1`: the Percent Effect is 0%.

Regarding `COc1cccn(Cc2nnc(-c3cccc(F)c3)o2)c1=O`, the Percent Effect was found to be 91.8%.

With `O=S(=O)(c1cccs1)N1CCN2C[C@H](OCC3CC3)C[C@H]2C1`, the Percent Effect is 10.5%.

On to `Cn1cc(NC(=O)N2CCC(OCc3ccccc3)CC2)ccc1=O`, for which the Percent Effect turned out to be 103%.

Take `Cc1ncc2c(n1)CN(Cc1nnc(Cc3ccccc3)o1)CC2`: the Percent Effect turned out to be 55.4%.

For the molecule `CC(C)(C)c1ccc(OCC(=O)O)c(CN2C[C@H]3C[C@H](O)C[C@H]3C2)c1`, the Percent Effect was determined as 14.5%.

Take `Clc1cc(NCc2nccs2)nc2[nH]ccc12`: the Percent Effect was 22.9%.

As to `Cc1nn(C)c(C)c1-c1c(-c2ccccc2)ncn1[C@H](CO)C(=O)O`, the Percent Effect was found to be 1.57%.

Take `O=C1O[C@@H]2CN(S(=O)(=O)N3CCCC3)C[C@@H]2N1CCc1cccc(Cl)c1`: the Percent Effect was determined as 7.29%.

As to `N#Cc1cccc(CN2C[C@@H](NC(=O)C3CC3)[C@H]3OCCC[C@H]32)c1`, the Percent Effect amounted to -2.75%.

Consider `O=C1[C@H]2CN(CC3CC3)C[C@H]2CN1Cc1cccc(F)c1`, for which the Percent Effect was determined as -1.5%.

For `O=C(CN1CCN(c2ncccn2)[C@@H]2CS(=O)(=O)C[C@@H]21)N1CCCCC1`, the Percent Effect was -8.22%.

Turning to `CCC1=N[C@@]2(CC[C@@H]3CN(Cc4ccc(F)cc4)C[C@@H]32)C(=O)N1C`, the Percent Effect came out at 8.18%.

As for `Cc1cc(-c2c(C)c(-c3cnn(C)c3)nc(N)c2C#N)oc1C`, the Percent Effect was 22.4%.

Consider `COC[C@@]12CC[C@@H](N3CCOCC3)C[C@H]1CCN(c1ncccc1F)C2`, for which the Percent Effect was 19.4%.

For `NC(=O)c1cc(-c2cccc(C(=O)O)c2)cs1`, the Percent Effect was determined as 15.8%.

Consider `Cc1ccc(-n2c(COCC(=O)O)nc3c(C)cccc32)nc1`, for which the Percent Effect is 25%.

`COCC(=O)N1CCC(C)(c2cc(O)[nH]n2)CC1`: the Percent Effect is 17.1%.

Take `COc1cc(CN2CCN(c3cccc(OC)c3)C(=O)C2)cc(OC)c1`: the Percent Effect turned out to be 18.3%.

Turning to `COCCCN1C(=O)CC[C@H]2CN(Cc3ncc[nH]3)CC[C@H]21`, the Percent Effect worked out at -49.3%.
